# Tests used:
# Assay in all cases: yeast three-hybrid, YBZ-1, SC-Leu-His + 0.5 mM 3-AT, 4 days
# Conditions in all cases: tags: N-Gal4 AD-HA kept; label: inside an RPR1-promoter hybrid RNA with tandem MS2 sites; ssRNA
# PUM1 PUF domain R4-RMR = PUM1 PUF domain R4-RMR (Homo sapiens, UniProt Q14671 828-1176, N971R;H972M;Q975R)
# In short: (§1)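 A centromeric plasmid in strain YBZ-1 co-expressed Pumilio-1 PUF domain libraries, randomized at the three base-contacting residues of each repeat, with matching RNA elements; the strain carries a LexA–MS2 coat fusion and a HIS3 reporter. After four days on SC-Leu (input) or SC-Leu-His + 0.5 mM 3-AT (selection), the repeat regions were PCR-amplified and Illumina-sequenced. The interaction score is the log change in variant frequency from input to selection, using log2 and a pseudocount of 1 where absent.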
# PUM1 PUF domain R4-ARG = PUM1 PUF domain R4-ARG (Homo sapiens, UniProt Q14671 828-1176, N971A;H972R;Q975G)
# In short: as §1
# PUM1 PUF domain R4-NPG = PUM1 PUF domain R4-NPG (Homo sapiens, UniProt Q14671 828-1176, H972P;Q975G)
# In short: as §1
# PUM1 PUF domain R4-GSQ = PUM1 PUF domain R4-GSQ (Homo sapiens, UniProt Q14671 828-1176, N971G;H972S)
# In short: as §1
# PUM1 PUF domain R7-EPW = PUM1 PUF domain R7-EPW (Homo sapiens, UniProt Q14671 828-1176, S1079E;N1080P;E1083W)
# In short: as §1
# PUM1 PUF domain R7-RGW = PUM1 PUF domain R7-RGW (Homo sapiens, UniProt Q14671 828-1176, S1079R;N1080G;E1083W)
# In short: as §1
# PUM1 PUF domain R7-KFY = PUM1 PUF domain R7-KFY (Homo sapiens, UniProt Q14671 828-1176, S1079K;N1080F;E1083Y)
# In short: as §1
# PUM1 PUF domain R3-ART = PUM1 PUF domain R3-ART (Homo sapiens, UniProt Q14671 828-1176, C935A;Q939T)
# In short: as §1
# PUM1 PUF domain R8-VYF = PUM1 PUF domain R8-VYF (Homo sapiens, UniProt Q14671 828-1176, N1122V;Q1126F)
# In short: as §1
# PUM1 PUF domain R8-RWP = PUM1 PUF domain R8-RWP (Homo sapiens, UniProt Q14671 828-1176, N1122R;Y1123W;Q1126P)
# In short: as §1
# PUM1 PUF domain R8-PYL = PUM1 PUF domain R8-PYL (Homo sapiens, UniProt Q14671 828-1176, N1122P;Q1126L)
# In short: as §1
# PUM1 PUF domain R8-RYN = PUM1 PUF domain R8-RYN (Homo sapiens, UniProt Q14671 828-1176, N1122R;Q1126N)
# In short: as §1
# PUM1 PUF domain R5-EFW = PUM1 PUF domain R5-EFW (Homo sapiens, UniProt Q14671 828-1176, C1007E;R1008F;Q1011W)
# In short: as §1
# PUM1 PUF domain R3-EYS = PUM1 PUF domain R3-EYS (Homo sapiens, UniProt Q14671 828-1176, C935E;R936Y;Q939S)
# In short: as §1
# PUM1 PUF domain R3-IFS = PUM1 PUF domain R3-IFS (Homo sapiens, UniProt Q14671 828-1176, C935I;R936F;Q939S)
# In short: as §1
# PUM1 PUF domain R5-NIL = PUM1 PUF domain R5-NIL (Homo sapiens, UniProt Q14671 828-1176, C1007N;R1008I;Q1011L)
# In short: as §1
# PUM1 PUF domain R4-SRE = PUM1 PUF domain R4-SRE (Homo sapiens, UniProt Q14671 828-1176, N971S;H972R;Q975E)
# In short: as §1
# PUM1 PUF domain R6-NFT = biological target: T1, PUM1 PUF domain R6-NFT (Homo sapiens, UniProt Q14671 828-1176, Y1044F;Q1047T)
# T1 sequence: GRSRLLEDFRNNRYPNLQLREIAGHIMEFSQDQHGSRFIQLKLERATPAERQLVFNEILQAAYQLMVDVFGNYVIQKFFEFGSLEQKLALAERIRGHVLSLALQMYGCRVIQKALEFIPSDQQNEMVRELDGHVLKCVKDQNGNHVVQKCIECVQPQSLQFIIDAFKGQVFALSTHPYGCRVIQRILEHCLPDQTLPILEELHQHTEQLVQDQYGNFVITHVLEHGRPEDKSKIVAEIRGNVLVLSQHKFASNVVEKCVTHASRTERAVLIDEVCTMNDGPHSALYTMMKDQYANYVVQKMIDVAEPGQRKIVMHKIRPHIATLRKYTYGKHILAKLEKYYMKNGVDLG
# In short: as §1
# PUM1 PUF domain R3-ESL = PUM1 PUF domain R3-ESL (Homo sapiens, UniProt Q14671 828-1176, C935E;R936S;Q939L)
# In short: as §1
# PUM1 PUF domain R5-RAV = PUM1 PUF domain R5-RAV (Homo sapiens, UniProt Q14671 828-1176, C1007R;R1008A;Q1011V)
# In short: as §1
# Chain of PUM1 PUF domain R4-ARG (Q14671 828-1176 N971A/H972R/Q975G): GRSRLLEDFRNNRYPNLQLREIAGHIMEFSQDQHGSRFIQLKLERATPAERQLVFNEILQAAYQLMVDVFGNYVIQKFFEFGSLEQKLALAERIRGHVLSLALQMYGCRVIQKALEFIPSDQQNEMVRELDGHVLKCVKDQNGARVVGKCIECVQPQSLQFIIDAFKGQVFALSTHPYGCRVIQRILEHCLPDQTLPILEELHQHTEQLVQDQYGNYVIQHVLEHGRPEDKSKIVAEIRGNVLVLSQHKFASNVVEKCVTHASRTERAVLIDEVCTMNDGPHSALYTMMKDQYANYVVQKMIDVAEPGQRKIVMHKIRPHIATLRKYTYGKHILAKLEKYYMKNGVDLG
# Chain of PUM1 PUF domain R4-NPG (Q14671 828-1176 H972P/Q975G): as the sequence (Q14671 828-1176 N971A/H972R/Q975G) above, with A144N, R145P counted along it
sequence,measurement,setting,value
GGCUAGAACUAGUGGAUCCCCCGGCGCCCGGCGGCUCGAGCCCGGGUAAGUGUACAUAGUCUGCAUGCCGCCGGGCGCCAUGCCUGCAGGUCGACUCUAGAAAACAUG,binding signal,PUM1 PUF domain R4-RMR,2.94 log2 enrichment (interaction score)
same,binding signal,PUM1 PUF domain R4-ARG,1.86 log2 enrichment (interaction score)
same,binding signal,PUM1 PUF domain R4-NPG,1.42 log2 enrichment (interaction score)
same,binding signal,PUM1 PUF domain R4-GSQ,3.24 log2 enrichment (interaction score)
GGCUAGAACUAGUGGAUCCCCCGGCGCCCGGCGGCUCGAGCCCGGGUAAGUUUAAAUAGUCUGCAUGCCGCCGGGCGCCAUGCCUGCAGGUCGACUCUAGAAAACAUG,binding signal,PUM1 PUF domain R7-EPW,2.81 log2 enrichment (interaction score)
same,binding signal,PUM1 PUF domain R7-RGW,3.68 log2 enrichment (interaction score)
GGCUAGAACUAGUGGAUCCCCCGGCGCCCGGCGGCUCGAGCCCGGGUAAGUAUAAAUAGUCUGCAUGCCGCCGGGCGCCAUGCCUGCAGGUCGACUCUAGAAAACAUG,binding signal,PUM1 PUF domain R7-KFY,2.56 log2 enrichment (interaction score)
GGCUAGAACUAGUGGAUCCCCCGGCGCCCGGCGGCUCGAGCCCGGGUAAGUGUAAUUAGUCUGCAUGCCGCCGGGCGCCAUGCCUGCAGGUCGACUCUAGAAAACAUG,binding signal,PUM1 PUF domain R3-ART,0.34 log2 enrichment (interaction score)
GGCUAGAACUAGUGGAUCCCCCGGCGCCCGGCGGCUCGAGCCCGGGUAAGUCUAAAUAGUCUGCAUGCCGCCGGGCGCCAUGCCUGCAGGUCGACUCUAGAAAACAUG,binding signal,PUM1 PUF domain R7-KFY,3.1 log2 enrichment (interaction score)
GGCUAGAACUAGUGGAUCCCCCGGCGCCCGGCGGCUCGAGCCCGGGUAAGCGUAAAUAGUCUGCAUGCCGCCGGGCGCCAUGCCUGCAGGUCGACUCUAGAAAACAUG,binding signal,PUM1 PUF domain R8-VYF,2.73 log2 enrichment (interaction score)
same,binding signal,PUM1 PUF domain R8-RWP,5 log2 enrichment (interaction score)
same,binding signal,PUM1 PUF domain R8-PYL,3.48 log2 enrichment (interaction score)
same,binding signal,PUM1 PUF domain R8-RYN,6.46 log2 enrichment (interaction score)
GGCUAGAACUAGUGGAUCCCCCGGCGCCCGGCGGCUCGAGCCCGGGUAAGUGUGAAUAGUCUGCAUGCCGCCGGGCGCCAUGCCUGCAGGUCGACUCUAGAAAACAUG,binding signal,PUM1 PUF domain R5-EFW,4.12 log2 enrichment (interaction score)
GGCUAGAACUAGUGGAUCCCCCGGCGCCCGGCGGCUCGAGCCCGGGUAAGUGUAAGUAGUCUGCAUGCCGCCGGGCGCCAUGCCUGCAGGUCGACUCUAGAAAACAUG,binding signal,PUM1 PUF domain R3-EYS,4.44 log2 enrichment (interaction score)
same,binding signal,PUM1 PUF domain R3-IFS,5.56 log2 enrichment (interaction score)
GGCUAGAACUAGUGGAUCCCCCGGCGCCCGGCGGCUCGAGCCCGGGUAAGUGUUAAUAGUCUGCAUGCCGCCGGGCGCCAUGCCUGCAGGUCGACUCUAGAAAACAUG,binding signal,PUM1 PUF domain R5-NIL,3.18 log2 enrichment (interaction score)
GGCUAGAACUAGUGGAUCCCCCGGCGCCCGGCGGCUCGAGCCCGGGUAAGUGUAAAUAGUCUGCAUGCCGCCGGGCGCCAUGCCUGCAGGUCGACUCUAGAAAACAUG,binding signal,PUM1 PUF domain R4-SRE,3.49 log2 enrichment (interaction score)
same,binding signal,PUM1 PUF domain R4-ARG,4.57 log2 enrichment (interaction score)
same,binding signal,PUM1 PUF domain R6-NFT,4.45 log2 enrichment (interaction score)
same,binding signal,PUM1 PUF domain R3-ESL,2.59 log2 enrichment (interaction score)
same,binding signal,PUM1 PUF domain R8-VYF,2.23 log2 enrichment (interaction score)
same,binding signal,PUM1 PUF domain R4-NPG,2.63 log2 enrichment (interaction score)
same,binding signal,PUM1 PUF domain R8-RWP,3.02 log2 enrichment (interaction score)
same,binding signal,PUM1 PUF domain R3-ART,3.43 log2 enrichment (interaction score)
same,binding signal,PUM1 PUF domain R5-EFW,4.47 log2 enrichment (interaction score)
same,binding signal,PUM1 PUF domain R8-PYL,2.9 log2 enrichment (interaction score)
same,binding signal,PUM1 PUF domain R8-RYN,5.13 log2 enrichment (interaction score)
GGCUAGAACUAGUGGAUCCCCCGGCGCCCGGCGGCUCGAGCCCGGGUAAGUGUAUAUAGUCUGCAUGCCGCCGGGCGCCAUGCCUGCAGGUCGACUCUAGAAAACAUG,binding signal,PUM1 PUF domain R4-ARG,1.79 log2 enrichment (interaction score)
same,binding signal,PUM1 PUF domain R4-NPG,3.81 log2 enrichment (interaction score)
same,binding signal,PUM1 PUF domain R4-GSQ,0.64 log2 enrichment (interaction score)
GGCUAGAACUAGUGGAUCCCCCGGCGCCCGGCGGCUCGAGCCCGGGUAAGUGUCAAUAGUCUGCAUGCCGCCGGGCGCCAUGCCUGCAGGUCGACUCUAGAAAACAUG,binding signal,PUM1 PUF domain R5-RAV,2.94 log2 enrichment (interaction score)

# From article PMC8384837, “Expanding the binding specificity for RNA recognition by a PUF domain”
